Data on 66 molecules can be found in PubChem BioAssay AID1259343 (VanderVen Lab, College of Veterinary Medicine, Cornell …, 2017).

Molecules are shown by their SMILES. The campaign covered roughly 6,200 compounds. About 2,900 (47%) were called active. The set was probably picked from earlier hits. This is one part of the list. A number with no mark means an inactive call. Cut-off read from the data, not from the text of the source: active = inhibition above about 50%; inactive = the rest.

The test can be described thus: Mycobacterium tuberculosis growth inhibition, primary screen (AID 1259343). Particulars: inhibition: at 10 µM, active compounds read high; outcome: 10 uM.
Broadly, the inhibition is the change of the read-out against control, counted positive when it falls. For the molecule `O=c1c(Cl)c(N2CCN(c3ccccc3)CC2)cnn1Cc1ccccc1Cl`, the inhibition is 17.9%. The same measure for `Cc1ccccc1-c1noc(-c2cccc(NC(=O)CCN3CCCO3)c2)n1`: 19.4%; for `C=CC[P+](N(CCC)CCC)(N(CCC)CCC)N(CCC)CCC`: 80% (active). The same measure for `COC(=O)c1ccc(NC(=O)c2ccc(Br)o2)cc1`: 83.8% (active); for `COc1ccc(OCC(=O)Nc2cc(C3CC3)nn2-c2nc(C)cc(=O)[nH]2)cc1`: -5.9%; for `Oc1ccc(-c2nc3c4cnn(-c5ccccc5Cl)c4ncn3n2)cc1`: 44.1%. Turning to `COc1cccc(Nc2nc(C(N)Cc3ccc(F)cc3)cs2)n1` (stereo unspecified), the inhibition was 86.6% (active). Take `CCC1CCC(=NNC(=O)c2ccc(COc3ccccc3)cc2)CC1` (stereo unspecified): the inhibition was 97.1% (active). The figure for `CCCOC(=O)c1ccc(NCN2C(=O)c3ccccc3C2=O)cc1` is 93.9% (active); for `O=c1c(Oc2ccccc2F)coc2cc(O)ccc12` it is 11.6%; for `Cc1cc(NC(=O)c2cccc(C(F)(F)F)c2)n(-c2nc(C)c(C)c(=O)[nH]2)n1` it is 33.9%.

On to `Cc1ccc(OCC2CCCN(Cc3ccc(C#CCO)s3)C2)cc1` (stereo unspecified), for which the inhibition was 82.9% (active). The same measure for `N#Cc1cnc(NCc2ccc(N3CCOCC3)c(F)c2)c(Cl)c1`: 5.19%. The same measure for `CCCN(CCC)C(=O)c1nn(-c2ccccn2)c2nccc(-c3cccs3)c12`: 41.7%; for `COC(=O)c1cc(C=O)c2ccc3ccccc3n12`: 27.1%; for `COC(=O)c1ccc(CNC(=O)c2ccc3c(c2)OCO3)cc1`: 55.5% (active). The same measure for `COc1ccccc1OC(C)c1nc(Cc2cccc(C(F)(F)F)c2)no1` (stereo unspecified): 36.2%; for `Cc1ccccc1-c1nnc(CN2CCCC3CCCC32)o1` (stereo unspecified): 59% (active); for `Cc1ccc(-n2nnc(C(=O)OCc3ccccc3C)c2C)cc1`: 93.8% (active). For the molecule `COc1ccccc1Cn1c(C)c(C(=O)NCc2ccccc2C(F)(F)F)sc1=O`, the inhibition is 15.1%. As for `Cc1cc(C)nc(Oc2ccc(Br)cc2Br)n1`, the inhibition is 75.3% (active). The same measure for `N#CCc1cc(-c2ccc(Cl)cc2)on1`: 72.6% (active); for `CC(NC(=O)c1scnc1Cl)c1ccccc1` (stereo unspecified): 8.26%. The same measure for `C=CCN(c1ccccc1)S(=O)(=O)c1ccc(Br)cc1Cl`: 27.3%; for `Cc1csc2cc(C(=O)NC3CC(C)CC(C)(C)C3)cnc12` (stereo unspecified): 41%. The same measure for `COC(=O)C1=C(C(=O)OC)SC(=C2C(=S)C(C)(C)Nc3ccccc32)S1`: 27.1%. As to `CCCn1ncc(CN2CCOC(c3ccc(Cl)c(Cl)c3)C2)c1C` (stereo unspecified), the inhibition was 7.23%. Consider `CCCc1cc(=O)[nH]c(-n2nc(C)cc2NC(=O)CCc2ccccc2)n1`, for which the inhibition was -14.3%. On to `COc1cccc(NC(=O)c2c[nH]c3c(c(C)nn3-c3ccccc3)c2=O)c1`, for which the inhibition is 90.4% (active).

In the case of `CN(Cc1ccc(F)cc1F)C(=O)NCc1cccc(C(F)(F)F)c1`, the inhibition was 91% (active). The figure for `CC(C)COC(=O)Nc1ccc2nc(N3CCOCC3)sc2c1` is 27.4%; for `O=C(Cc1ccc(-c2ccccc2)cc1)NCC(c1ccsc1)N1CCCC1` (stereo unspecified) it is 37.7%. Turning to `O=C(CSC(F)(F)F)NCC1CCC1`, the inhibition was -78.2%.

`Cc1ccccc1C(c1ncccc1C)N(C)C(=O)C1CCN(CCCOc2ccc(F)cc2)CC1` (stereo unspecified): the inhibition is 60.1% (active).

Take `COc1cccc(CN2N=NC3C(=O)N(c4ccc(OC)c(Cl)c4)C(=O)C32)c1` (stereo unspecified): the inhibition was 102% (active). The figure for `COc1cc(C)c(CN(C)C(=O)CCl)cc1OC` is -15.9%; for `CC[n+]1c(-c2ccccc2)c2cc(N)ccc2c2ccc(N)cc21` it is 99.5% (active). The same measure for `O=[N+]([O-])c1ccc2[nH]c(=S)sc2c1`: -16.1%; for `CC(C)c1nc(CN(C)Cc2ccc3ccccc3n2)cs1`: 2.62%; for `CC(C)(C)c1ccc(-c2csc(NC=C(C#N)C#N)n2)cc1`: 75.2% (active). The same measure for `Clc1ccccc1CSc1nnc(-c2ccc3c(c2)OCO3)o1`: 1.82%; for `c1ccc2sc(CSc3nc4ccccc4s3)nc2c1`: 95.9% (active); for `CC1CC(C)CN(C(=O)c2cc3c(s2)CCC3)C1` (stereo unspecified): 8.3%. Regarding `O=S(=O)(CCCOc1ccc2c(c1)OCO2)NC1CCCCCC1`, the inhibition is 93% (active).

For the molecule `Cc1cc(=O)[nH]c(-n2nc(C3CC3)cc2NC(=O)COc2ccc(Cl)cc2Cl)n1`, the inhibition is 100% (active). For the molecule `O=C(Nc1ccc(-c2ccco2)cc1)C1CCCN(C(=O)CCN2CCCO2)C1` (stereo unspecified), the inhibition was 82.8% (active). As to `CCOC(=O)C1(CCOc2ccccc2)CCN(Cc2cc3ccccc3[nH]2)CC1`, the inhibition result was “inactive”. The same measure for `COc1ccc(NC(C)c2nc(C)no2)cc1Cl` (stereo unspecified): 57.6% (active); for `COc1ccccc1/C=C/C=C1N=C(/C=C/c2ccc(C)cc2)OC\1=O`: 81.8% (active). The same measure for `COc1cc(C=NN=c2sc3ccccc3n2C)cc(Br)c1O`: 10.7%; for `CSc1ccc(-c2nc(CN3CCN(c4cnccn4)CC3)c(C)o2)cc1`: “inactive”. Take `O=[N+]([O-])c1cccc(-c2n[nH]c(=S)o2)c1`: the inhibition is 91.4% (active).

On to `O=C1NC(=S)SC1=Cc1c(F)cccc1Cl`, for which the inhibition is 83.6% (active). The figure for `CC(Cn1cccn1)NC(=O)c1ccc(Br)o1` (stereo unspecified) is 22.1%. The same measure for `CCOc1cc2c(cc1CNc1ccc(C#N)cn1)OC(C)C2` (stereo unspecified): 19.6%; for `CC(C)NC(=O)CC1(C(=O)Nc2ccc(-c3ccccc3)cc2)CCCC1`: 91.1% (active). The figure for `CN=c1scc(-c2ccco2)n1N=Cc1sccc1C` is 42.1%; for `CCCc1cc(=O)[nH]c(-n2nc(C)cc2NC(=O)c2cccs2)n1` it is 100% (active).

For the molecule `Cc1ccc(-c2noc(CC#N)n2)cc1`, the inhibition was 77.1% (active). Consider `COc1ccc(Br)c(Cn2c(C)c(C(=O)NCc3ccccc3C(F)(F)F)sc2=O)c1`, for which the inhibition was 58.8% (active).

In the case of `O=c1[nH]c(=S)[nH]c(O)c1N=Nc1ccc2c(c1)OCCO2`, the inhibition was 38.2%. As to `O=C(C=Cc1cccs1)NC12CC3CC(CC(C3)C1)C2`, the inhibition entry is “inactive”. On to `CN(Cc1cc(-c2ccncc2)no1)Cc1ccc(Cl)s1`, for which the inhibition is 54.1% (active). The same measure for `O=C(NC1CCCC1)c1nc(-c2cccs2)no1`: 79.1% (active); for `CCCCC(CC)COCCCNC(=O)c1ccc(-c2ccc3c(c2)OCO3)s1` (stereo unspecified): 89.3% (active); for `O=C(Nc1nc(CN2CCCCC2)cs1)c1cc(F)cc(F)c1`: -30.9%.
